# PI4K2A block = inhibitors of human PI4K2A; hit rate 0.13% among 420,000; Q9BTU6; AID 1346378; purified PI4K2A, ADP-Glo luminescence, 1 h; stronger effect = lower value; activity change, negative = inhibition, % at 76.9 µM; in the data active = activity change below about -50%; inconclusive = mostly about -30% to -49%;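 also: -100% = wells without enzyme as full effect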
# Target sequence (Q9BTU6 whole entry, looked up): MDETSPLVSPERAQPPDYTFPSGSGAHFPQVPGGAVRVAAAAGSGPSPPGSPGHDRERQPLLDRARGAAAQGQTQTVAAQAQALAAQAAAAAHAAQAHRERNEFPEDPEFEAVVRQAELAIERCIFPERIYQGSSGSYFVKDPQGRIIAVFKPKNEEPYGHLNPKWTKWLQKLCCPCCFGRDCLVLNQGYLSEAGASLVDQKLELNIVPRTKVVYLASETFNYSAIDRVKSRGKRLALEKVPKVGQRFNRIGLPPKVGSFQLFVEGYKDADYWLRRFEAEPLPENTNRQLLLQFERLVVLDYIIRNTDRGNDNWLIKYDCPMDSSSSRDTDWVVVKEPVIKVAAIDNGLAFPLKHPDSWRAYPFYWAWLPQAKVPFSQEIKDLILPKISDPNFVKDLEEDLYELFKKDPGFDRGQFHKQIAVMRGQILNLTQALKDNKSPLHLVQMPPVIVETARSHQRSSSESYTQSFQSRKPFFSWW
#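 In this quantitative HTS, ADP production by PI4K2A was quantified luminescently after 1 h at ambient temperature; 100 microM adenosine served as plate-quality control.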
# Giardia killer = kills Giardia lamblia; activity change, % at 7.66 µM, hits read low; Giardia lamblia trophozoite viability; hit rate 0.15% among 340,000; in the data active = activity change below about -80%; inconclusive = between about -30% and that limit;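 also: parasites exposed to compound for two days anaerobically before the ATP read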
#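 Viability, read as ATP luminescence: trophozoites at 100 cells/well, compound added, 48 hrs anaerobic at 37 deg C, then 15-30 min room-temperature development before reading.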
# Nrf2 block = inhibitors of Nrf2 signaling. A549 ARE-Fluc reporter, luciferase luminescence, 18-24 h. Potency, µM (doses to about 46 µM), for inactives: at the top dose activity change, negative = inhibition, actives largely listed as inhibitors. hit rate 2.1% among 360,000. AID 504444; also: potency is read from the fitted curve at half-maximal effect; nearly all actives have a fitted effect of over 60% in size
#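 Concentration-response testing used A549 ARE_Fluc cells at 5000 cells/well. Following an 18-24 h compound incubation, viability was read by fluorescence (Ex 405/Em 525) and luciferase output by luminescence.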
# KB-V1 cytotox = KB-V1 MDR subline cytotoxicity | KB-V1 MDR cells viability, CellTiter-Glo, 72 h | Potency, µM (titrated, usually from 46.1 µM), usual class: cytotoxic | hit rate 3.4% among 400,000 | AID 1347076; also: potency is read from the fitted curve at half-maximal effect; nearly all actives have a fitted effect of over 60% in size
#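 Following 72 h at 37 degrees C with compound, KB-V1 cell viability was read by CellTiter-Glo luminescence, medium being phenol-red-free DMEM plus 10% FBS; concentration-response parameters came from normalized, curve-fitted qHTS data.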
# A549 tox = kills or reduces viability of A549 cells in Nrf2 counter-screen; A549 ARE-Fluc cells, CellTiter-Fluor viability, 18-24 h; Potency, µM (titrated, usually from 46 µM), for the others: at the top dose activity change, negative = cytotoxicity, hits mostly inhibitors; hit rate 0.16% among 390,000; also: potency is read from the fitted curve at half-maximal effect
#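 A549 ARE-Fluc cells in 5% FBS OPTI-MEM, 5000 cells/well, rested 2 h then exposed to compounds in concentration-response for 18-24 h at 37 °C. Viability by CellTiter-Fluor fluorescence (Ex 405/Em 525) after 30 min; luciferase luminescence (BugLite, 15 min, RT) read afterwards.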
# KB-3-1 tox = kills parental KB-3-1 adenocarcinoma cells. KB-3-1 viability, CellTiter-Glo ATP luminescence, 72 h. Potency, µM (top dose mostly 46.1 µM), usual class: cytotoxic. hit rate 1.4% among 400,000; also: potency is read from the fitted curve at half-maximal effect; nearly all actives have a fitted effect of over 60% in size
#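 Here the drug-naive KB-3-1 line serves as comparator for MDR sub-line selectivity; cells received compound titrations, 72 h at 37 °C, then CellTiter-Glo readout.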
# The depositor's hits bear a star; i = inactive; u = inconclusive; x = not tested or not shown; ! = not confirmed by another sample. Only some compounds are listed: those with a hit (about 5.7% of all), similar ones and a draw of the others. Unless noted, calls follow the shape of the dose curve; as a rule, active = well fitted curve in the direction sought with a large enough effect; inconclusive = small, poorly fitted or top-dose-only effect, or another doubt; inactive = no such curve, though single readings can be large; an effect the other way counts as inactive or inconclusive. Unless noted, % is scaled to controls: 0 for no effect and ±100 for the full control effect.
SMILES,PI4K2A block,Giardia killer,Nrf2 block,KB-V1 cytotox,A549 tox,KB-3-1 tox
COc1cc([C@@H]2c3cc4c(cc3[C@H](OC(C)=O)[C@H]3COC(=O)[C@@H]23)OCO4)cc(OC)c1OC,x,-8,u,u,-1%,0.65µM*
CN(C)CCc1c[nH]c2cccc(OP(=O)(O)O)c12,i,x,x,x,x,x
CCOC(=O)[C@]12Cc3cc(Cl)ccc3[C@H]1N(Cc1ccccc1)C(=O)c1ccccc12,-4,u,u,23µM*!,u,u
COc1cc2[nH]c(=O)n(Cc3ccc(C(=O)N4CCN(c5ccc(Cl)cc5)CC4)cc3)c(=O)c2cc1OC,-1,x,u,i,-7%,i
NC(=Nc1ccccc1)NN=Cc1c[nH]c2ccccc12,0,14,u,2.6µM*,-12%,u
CN(Cc1ccccc1)C(=O)c1ccc(NC(=O)C2CCN(C(=O)OC(C)(C)C)CC2)cc1,3,21,16µM*,i,-5%,u
CC(C)c1ccc(Cc2cn3cc(-c4cc5ccccc5oc4=O)nc3s2)cc1,-4,x,u,u,-8%,0.58µM*
COC(=O)C1CN(C#N)N(c2ccc(Cl)cc2)C12c1ccccc1-c1ccccc12 (stereo not given),5,-7,18µM*,12µM*,u,5.2µM*
CCOc1cc2c(cc1OCC)-n1cccc1C(c1ccc(F)cc1)NC2 (stereo not given),-3,32,-15%,i,4%,i
COC(=O)C1=C(c2ccccc2OCc2ccccc2)C[C@@H]2CC[C@H]1N2C(=O)NCc1ccc(C(C)(C)C)cc1,1,11,21µM*,i,-12%,u
CC(=NCc1cccnc1)c1c(O)n(C2CCCCC2)c(=O)[nH]c1=O,0,38,u,18µM*,-22%,i
CCOc1cc2c(cc1OCC)-n1cccc1C(c1ccc(C(C)C)cc1)NC2 (stereo not given),-2,12,23µM*,u,u,u
Oc1ccc(C2NCc3ccccc3-n3cccc32)cc1Cl (stereo not given),5,27,5%,i,-1%,i
COC(=O)C1=C(c2ccc(OCc3ccccc3)cc2)C[C@@H]2CC[C@H]1N2C(=O)NCc1ccc(C(C)(C)C)cc1,-11,x,x,i,x,i
CC[C@H]1C[C@H]2[C@@H]3CCC4=CC(=O)CC[C@@H]4[C@H]3CC[C@]2(C)[C@H]1O,3,x,x,x,x,x
COc1cc([C@@H]2c3cc4c(cc3[C@@H](O)C3COC(=O)C32)OCO4)cc(OC)c1O (stereo not given in full),x,14,u,x,-10%,x
CC(N)Cc1cn(Cc2ccccc2)c2ccccc12 (stereo not given),-6,-12,-11%,u,6%,23µM*
O=C(Nc1ccc2c(c1)OCO2)c1cccn(Cc2ccccc2)c1=O,7,x,x,i,-12%,i
C[C@]12CCC3=C4CCC(=O)C=C4CC[C@H]3C1CC[C@@H]2O (stereo not given in full),-17,9,-29%,3.7µM*,-4%,10µM*
COc1cc(C2c3cc4c(cc3CC3COC(=O)C32)OCO4)cc(OC)c1OC (stereo not given),-2,26,u,0.58µM*,-19%,0.92µM*
CCC(=O)C(CC(C)N(C)C)(c1ccccc1)c1ccccc1 (stereo not given),i,x,x,x,x,x
CC(C)c1ccc(C(c2c(O)c3ccccc3oc2=O)c2c(O)c3ccccc3oc2=O)cc1,-1,x,x,i,x,i
O=[N+]([O-])c1ccccc1CN1CC=C(c2ccc(F)cc2)CC1,-3,39,7%,i,16%,i
CC[C@H]1C[C@@H]2C[C@H]3c4[nH]c5ccc(OC)cc5c4CCN(C2)[C@@H]13,i,x,x,x,x,x
COC(=O)C1=C(c2cccc(OCc3ccccc3)c2)C[C@@H]2CC[C@H]1N2C(=O)NCc1cccc(C(F)(F)F)c1,0,16,u,i,-7%,u
SMILES,PI4K2A block,Giardia killer,Nrf2 block,KB-V1 cytotox,A549 tox,KB-3-1 tox
Cc1ccc(C(=O)Nc2c(C(=O)Nc3ccc(C)c(C)c3)sc3nc(C)cc(C)c23)cc1,1,x,u,u,-12%,u
CC1COC2(c3ccccc3Cl)c3cc(Cl)ccc3NC(=O)CN12 (stereo not given),1,x,x,x,x,x
C[C@]12CCC(=O)C=C1CCC1C2CC[C@@]2(C)C1CC[C@@H]2O (stereo not given in full),6,4,-15%,2.3µM*,0%,4.6µM*
CCOC(=O)c1c(-n2c(C)cc(/C=C3\C(=O)NC(=O)N(C)C3=O)c2C)sc2c1CCCC2,-5,-9,u,23µM*,u,i
COC(=O)C1=C(c2ccc(-c3ccccc3)c(F)c2)C[C@@H]2CC[C@H]1N2C(=O)NCCOc1ccccc1,0,-2,18µM*,i,u,i
COC(=O)C12CCc3c(ccc4cc(OC)ccc34)C1=CC(=O)C2 (stereo not given),-7,9,-2%,21µM*,u,u
COc1cc([C@@H]2c3cc4c(c(O)c3C[C@H]3COC(=O)[C@@H]32)OCO4)cc(OC)c1OC,x,10,u,4.1µM*,-4%,0.52µM*
O=c1[nH]c(O)c(N=Nc2cc([N+](=O)[O-])ccc2O)c(=O)[nH]1,-15,-8,-1%,i,23µM*,i
Cc1ccc(CN2C(=O)CN=C(c3ccccc3)c3ccccc32)cc1,-5,-4,-16%,18µM*,-1%,u
C[C@@H]1CC2=CC(=O)CC[C@@H]2[C@H]2CC[C@@]3(C)[C@@H](CC[C@]3(C)O)[C@@H]21,2,x,x,x,x,x
COc1ccc2[nH]c3c(c2c1)CCN1C(=O)C(CC(=O)NCc2cccc(C(F)(F)F)c2)C[C@H](C(=O)N2CCCCC2)[C@@]31C (stereo not given in full),1,13,u,i,-23%,i
c1cc2n(c1)-c1c(ccc3c1OCO3)CNC2c1ccc2c(c1)OCO2 (stereo not given),11,-3,x,18µM*,7%,u
O=[N+]([O-])c1cccc(CN2CC=C(c3ccc(F)cc3)CC2)c1,-5,5,-10%,i,0%,9.2µM*
O=c1[nH]c2ccccc2n1C1CCN(C(CCc2ccccc2)c2nnnn2Cc2ccccc2)CC1 (stereo not given),4,x,x,6.5µM*,x,u
CC1CCC[C@H](O)CCCCCc2cc(O)cc(O)c2C(=O)O1 (stereo not given in full),-4,-5,2%,21µM*,-4%,i
Cc1nc2ccccc2c(=O)n1-c1cccc(C(F)(F)F)c1,1,12,-10%,u,-6%,i

# Screening results: PubChem, National Center for Advancing Translational Sciences (NCATS)
